This passage reports growth results from PubChem BioAssay (NCI).

This is part of a sample that, as a whole, favours compounds with a hit. Of some 83,000 tested, about 20% had one in any assay.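 Note: values are percent growth. 100 is the growth of untreated cells, values between 100 and 0 indicate rising inhibition; between -100 and 0 indicates cell death.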 A number with no mark means an inactive call. Activity calls are given as the source filed them. How the source made its calls: active means growth percent below 10; inactive means the rest.

Among the test systems are HCT-15 colon; HT29 colon; SNB-75 CNS; SNB-19 CNS; SK-MEL-5 melanoma; UACC-62 melanoma; LOX IMVI melanoma; SK-MEL-28 melanoma; SK-MEL-2 melanoma; EKVX NSCLC; SN12C renal; UO-31 renal; TK-10 renal; ACHN renal; CAKI-1 renal; A498 renal; CCRF-CEM leukemia; MOLT-4 leukemia; PC-3 prostate; U251 CNS.
What all share (experiment): NCI-60 one-dose screen, 48 h (100 = growth as untreated, 0 = no growth, -100 = all killed)
What all share (conditions): 10 µM unless noted

For the compound `COc1ccc(C(c2cc(OC)c(OC)c(OC)c2)N2CCN(Cc3ccccc3)CC2)cc1` (configuration not stated), the growth was 47.6% with HCT-15 colon; 28.3% in the assay with HT29 colon; 92.4% with SNB-75 CNS; 70% in the assay on SNB-19 CNS; 52.6% in the assay on SK-MEL-5 melanoma; 49.4% in the assay on UACC-62 melanoma. The growth was 67% in the assay with LOX IMVI melanoma; 78.3% with SK-MEL-28 melanoma; 27.4% in the assay with SK-MEL-2 melanoma; 82.7% in the assay on EKVX NSCLC; 88.4% in the assay with SN12C renal; 68.8% in the assay on UO-31 renal. The growth with TK-10 renal was 84.8%; with ACHN renal, 92.8%; with CAKI-1 renal it was 66.7%; in the assay with A498 renal, 51.9%; in the assay with CCRF-CEM leukemia, 68.8%; with MOLT-4 leukemia, 53.5%.

In the case of `Clc1nccc2c(-c3csc(-c4c[nH]c5ccccc45)n3)c[nH]c12`, the growth is -39.6% (active) in the assay on HCT-15 colon; 23.6% in the assay with HT29 colon; 41.4% in the assay with SNB-75 CNS; 71.8% in the assay with SNB-19 CNS; 40.1% in the assay on PC-3 prostate; 43.9% in the assay with UACC-62 melanoma. Further, the growth with LOX IMVI melanoma was 28.2%; in the assay with SK-MEL-28 melanoma, 23.9%; with SK-MEL-2 melanoma, 79.5%; in the assay on EKVX NSCLC it was 63.2%; in the assay on SN12C renal, 59.2%; with UO-31 renal, 25.9%. Besides, the growth was 55.8% in the assay on TK-10 renal; 24.4% in the assay with ACHN renal; 52.3% with CAKI-1 renal; 32.7% with A498 renal; 31.1% in the assay on CCRF-CEM leukemia; 40.5% in the assay on MOLT-4 leukemia.

Take `COc1ccc2c(c1)c(-c1ccc(-c3cn(C)c4ccc(OC)cc34)[nH]1)cn2C`: the growth in the assay on HCT-15 colon was 4.19% (active); in the assay with HT29 colon it was 48%; with SNB-19 CNS it was 27.2%; with U251 CNS it was -62.9% (active); with PC-3 prostate, -11% (active); in the assay with SK-MEL-5 melanoma, 29.6%. The growth was 5.29% (active) in the assay on UACC-62 melanoma; -17.8% (active) with LOX IMVI melanoma; -20.1% (active) in the assay with SK-MEL-28 melanoma; 45.3% in the assay on SK-MEL-2 melanoma; -4.9% (active) with EKVX NSCLC; 31.7% with SN12C renal. In addition, the growth with UO-31 renal is -47.3% (active); in the assay with TK-10 renal, 35.7%; in the assay with ACHN renal it was -44.6% (active); in the assay with CAKI-1 renal, 25.6%; in the assay with A498 renal it was 71.8%; in the assay with CCRF-CEM leukemia it was -5.64% (active). In the assay with MOLT-4 leukemia, the growth is 27.7%.

In the case of `Cc1ccc2[nH]c(-c3ccc(S(C)(=O)=O)cc3)c(/C=N/N=C(N)N)c2c1`, the growth with HCT-15 colon was 35.3%; in the assay with HT29 colon it was 16.7%; in the assay with SNB-75 CNS, 65.4%; in the assay on SNB-19 CNS, 57.1%; in the assay with PC-3 prostate it was 39.9%; in the assay with UACC-62 melanoma, 41.5%. The growth in the assay with LOX IMVI melanoma is 47.3%; in the assay with SK-MEL-28 melanoma, 71.2%; with SK-MEL-2 melanoma it was 43.2%; with EKVX NSCLC, 90.2%; with SN12C renal, 56.9%; in the assay with UO-31 renal, 60%. For the same compound, the growth with TK-10 renal is 90.9%; in the assay on ACHN renal, 63%; in the assay on CAKI-1 renal it was 52.3%; in the assay on A498 renal it was 38.2%; in the assay on CCRF-CEM leukemia, 37.2%; with MOLT-4 leukemia, 41.6%.

On to `CN1C(=O)N(C)C2C1NC(=S)N2/N=C/C=C/c1ccccc1[N+](=O)[O-]` (configuration not stated), for which the growth was 29% in the assay on HCT-15 colon; 2.85% (active) in the assay on HT29 colon; 37% in the assay on SNB-19 CNS; 20.2% with U251 CNS; 17.3% in the assay on PC-3 prostate; 11.8% with SK-MEL-5 melanoma. Also, the growth in the assay with UACC-62 melanoma was 26.4%; in the assay on LOX IMVI melanoma, 31.6%; with SK-MEL-28 melanoma, 56.7%; in the assay with SK-MEL-2 melanoma, 17%; with EKVX NSCLC, 43.6%; with SN12C renal it was 31.4%. Besides, the growth is 44.6% in the assay on UO-31 renal; 42.8% in the assay with TK-10 renal; 30.7% with ACHN renal; 23% in the assay with CAKI-1 renal; 10.8% in the assay with A498 renal; 7.73% (active) in the assay with CCRF-CEM leukemia.

As for `CC/C=C\C/C=C/C=C1/C(=O)C=C[C@@H]1C/C=C\CCCC(=O)OC`, the growth was 4.13% (active) with HCT-15 colon; 2.21% (active) in the assay on HT29 colon; 62.3% in the assay on SNB-19 CNS; 28.7% in the assay on U251 CNS; 30.2% in the assay with PC-3 prostate; 70.1% with SK-MEL-5 melanoma. Further, the growth with UACC-62 melanoma was -6.19% (active); in the assay with LOX IMVI melanoma, -70% (active); in the assay on SK-MEL-28 melanoma, 36.7%; with SK-MEL-2 melanoma it was 92.6%; in the assay on EKVX NSCLC, 99.4%; in the assay with SN12C renal, -8.45% (active). Also, the growth in the assay on UO-31 renal is 28.2%; with TK-10 renal it was 31.6%; in the assay with ACHN renal, 14.1%; with CAKI-1 renal, 29.7%; with A498 renal, 109%; in the assay with CCRF-CEM leukemia, 1.18% (active). Moreover, the growth in the assay with MOLT-4 leukemia is 5.5% (active).

As to `COc1cccc2c(N=NC(=O)c3ccc(S(N)(=O)=O)cc3)c(O)[nH]c12`, the growth in the assay with HCT-15 colon was 98.8%; in the assay on HT29 colon, 106%; in the assay on SNB-19 CNS, 97.1%; with U251 CNS, 101%; in the assay with PC-3 prostate, 99.1%; with UACC-62 melanoma, 99.8%. For the same compound, the growth was 99.5% in the assay with LOX IMVI melanoma; 112% in the assay with SK-MEL-28 melanoma; 112% with SK-MEL-2 melanoma; 98.4% with EKVX NSCLC; 98.3% with SN12C renal; 76.7% with UO-31 renal. In addition, the growth is 108% with TK-10 renal; 105% in the assay on ACHN renal; 93.6% in the assay with CAKI-1 renal; 94.8% with A498 renal; 112% in the assay with CCRF-CEM leukemia; 109% with MOLT-4 leukemia.

For `O=C1/C(=C/c2ccc(C(F)(F)F)cc2)COc2ccc(O)c(O)c21`, the growth in the assay on HCT-15 colon was -6.49% (active); in the assay with HT29 colon it was 8.23% (active); with SNB-19 CNS, 27.1%; in the assay with U251 CNS, -50.6% (active); in the assay with PC-3 prostate, -36.1% (active); in the assay on SK-MEL-5 melanoma, 68.5%. For the same compound, the growth in the assay with UACC-62 melanoma was 12.2%; with LOX IMVI melanoma, -90.8% (active); in the assay on SK-MEL-28 melanoma, 72.1%; in the assay with SK-MEL-2 melanoma it was 98%; with EKVX NSCLC it was 52.3%; in the assay with SN12C renal, -58.6% (active). Moreover, the growth was -98.9% (active) in the assay with UO-31 renal; 11.9% in the assay on TK-10 renal; -57.6% (active) with ACHN renal; -23.6% (active) in the assay with CAKI-1 renal; 116% in the assay on A498 renal; -3.75% (active) with CCRF-CEM leukemia. In the assay with MOLT-4 leukemia, the growth was -1.49% (active).
